Data from PubChem BioAssay AID1159580 (chemical genetic matrix, 2015).
Out of some 5,500 compounds screened, about 2,000 (36%) were called active. Inconclusive results (about 18%) are left out. Cut-off read from the data, not from the text of the source: active = normalized growth mostly below about 0.91 (no sharp cut-off); inconclusive = no clear call, values can overlap the other calls; inactive = mostly above about 0.92. This is one part of the list.

Assay: chemical genetic growth profiling, strain panel (AID 1159580);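 note: tested at 20 µM; growth read once vehicle control cultures reached saturation at 30 °C; 1 = growth at the plate median or of vehicle wells; lower values mean less growth of the strain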
Conditions: growth OD

Measured: normalized growth

CC(Oc1ccccc1)C(=O)N[C@@H]1C(=O)N2[C@@H]1SC(C)(C)[C@@H]2C(=O)O (some centres not stated)
inactive: S. cerevisiae deletion strains, locus YJR075W, strain HOC1, hits give low values 1.01 | S. cerevisiae deletion strains, locus YKL009W, strain mrt4, hits give low values 0.995 | S. cerevisiae deletion strains, locus YKL068W, hits give low values 1.01 | S. cerevisiae deletion strains, locus YKL085W, strain MDH1 (second series), hits give low values 1 | S. cerevisiae deletion strains, locus YKL085W, strain MDH1, hits give low values 1 | S. cerevisiae deletion strains, locus YKL160W, strain elf1, hits give low values 0.985 | S. cerevisiae deletion strains, locus YKL190W, strain CNB1, hits give low values 1.01 | S. cerevisiae deletion strains, locus YKR001C, strain vps1, hits give low values 1.02 | S. cerevisiae deletion strains, locus YKR026C, strain gcn3, hits give low values 0.993 | S. cerevisiae deletion strains, locus YKR091W, strain srl3, hits give low values 0.993 | S. cerevisiae deletion strains, locus YLL001W, strain dnm1, hits give low values 0.983 | S. cerevisiae deletion strains, locus YLL026W, hits give low values 0.998 | S. cerevisiae deletion strains, locus YLL041C, strain sdh2, hits give low values 0.992 | S. cerevisiae deletion strains, locus YLR027C, strain aat2, hits give low values 1 | S. cerevisiae deletion strains, locus YLR039C, strain RIC1, hits give low values 1.02 | S. cerevisiae deletion strains, locus YLR058C, strain SHM2, hits give low values 1.01 | S. cerevisiae deletion strains, locus YLR102C, strain apc9, hits give low values 1.02 | S. cerevisiae deletion strains, locus YLR113W, strain HOG1, hits give low values 1.01 | S. cerevisiae deletion strains, locus YLR221C, strain rsa3, hits give low values 0.981 | S. cerevisiae deletion strains, locus YLR258W, strain gsy2, hits give low values 0.986 | S. cerevisiae deletion strains, locus YLR262C, strain YPT6 (second series), hits give low values 1.01 | S. cerevisiae deletion strains, locus YLR262C, strain YPT6, hits give low values 1.04 | S. cerevisiae deletion strains, locus YLR268W, strain sec22, hits give low values 1.03 | S. cerevisiae deletion strains, locus YLR320W, strain mms22, hits give low values 0.984 | S. cerevisiae deletion strains, locus YLR330W, strain CHS5, hits give low values 1.01 | S. cerevisiae deletion strains, locus YLR342W, strain FKS1 (second series), hits give low values 1 | S. cerevisiae deletion strains, locus YLR342W, strain FKS1, hits give low values 1 | S. cerevisiae deletion strains, locus YLR357W, strain rsc2, hits give low values 0.978 | S. cerevisiae deletion strains, locus YLR370C, strain arc18, hits give low values 0.992 | S. cerevisiae deletion strains, locus YLR371W, strain rom2, hits give low values 1.02 | S. cerevisiae deletion strains, locus YLR384C, strain iki3, hits give low values 0.992 | S. cerevisiae deletion strains, locus YLR418C, strain cdc73, hits give low values 1.04 | S. cerevisiae deletion strains, locus YML016C, strain PPZ1, hits give low values 1.02 | S. cerevisiae deletion strains, locus YML032C, strain rad52, hits give low values 1.02 | S. cerevisiae deletion strains, locus YML120C, strain ndi1, hits give low values 0.985 | S. cerevisiae deletion strains, locus YML124C, strain tub3, hits give low values 1.02 | S. cerevisiae deletion strains, locus YMR058W, strain fet3, hits give low values 1 | S. cerevisiae deletion strains, locus YMR078C, strain ctf18, hits give low values 1.03 | S. cerevisiae deletion strains, locus YMR125W, strain sto1, hits give low values 0.992 | S. cerevisiae deletion strains, locus YMR129W, hits give low values 0.99 | S. cerevisiae deletion strains, locus YMR205C, strain PFK2, hits give low values 0.995 | S. cerevisiae deletion strains, locus YMR223W, strain ubp8, hits give low values 1.01 | S. cerevisiae deletion strains, locus YMR231W, strain pep5, hits give low values 1 | S. cerevisiae deletion strains, locus YMR263W, strain SAP30, hits give low values 1.01 | S. cerevisiae deletion strains, locus YMR307W, strain GAS1, hits give low values 1.02 | S. cerevisiae deletion strains, locus YNL067W, strain RPL9B, hits give low values 1.01 | S. cerevisiae deletion strains, locus YNL071W, strain lat1, hits give low values 0.996 | S. cerevisiae deletion strains, locus YNL128W, strain TEP1, hits give low values 1.02 | S. cerevisiae deletion strains, locus YNL153C, strain GIM3, hits give low values 1.01 | S. cerevisiae deletion strains, locus YNL183C, strain NPR1, hits give low values 0.972 | S. cerevisiae deletion strains, locus YNL209W, strain ssb2, hits give low values 0.996 | S. cerevisiae deletion strains, locus YNL233W, strain BNI4, hits give low values 1.02 | S. cerevisiae deletion strains, locus YNL248C, strain rpa49, hits give low values 0.991 | S. cerevisiae deletion strains, locus YNL250W, strain rad50, hits give low values 1.03 | S. cerevisiae deletion strains, locus YNL271C, strain bni1, hits give low values 1.02 | S. cerevisiae deletion strains, locus YNL298W, strain CLA4, hits give low values 1.03 | S. cerevisiae deletion strains, locus YNL307C, strain MCK1, hits give low values 1.03 | S. cerevisiae deletion strains, locus YNL322C, strain KRE1 (second series), hits give low values 1.01 | S. cerevisiae deletion strains, locus YNL322C, strain KRE1, hits give low values 1.01 | S. cerevisiae deletion strains, locus YNR049C, strain mso1, hits give low values 0.992 | S. cerevisiae deletion strains, locus YNR052C, strain pop2, hits give low values 1.02 | S. cerevisiae deletion strains, locus YOL006C, strain TOP1, hits give low values 1.05 | S. cerevisiae deletion strains, locus YOL012C, strain htz1 1.34 | S. cerevisiae deletion strains, locus YOL147C, strain pex11, hits give low values 1.02 | S. cerevisiae deletion strains, locus YOR001W, strain rrp6, hits give low values 1 | S. cerevisiae deletion strains, locus YOR061W, strain CKA2, hits give low values 1.02 | S. cerevisiae deletion strains, locus YOR069W, strain VPS5, hits give low values 1.01 | S. cerevisiae deletion strains, locus YOR070C, strain gyp1, hits give low values 0.992 | S. cerevisiae deletion strains, locus YOR080W, strain dia2, hits give low values 0.988 | S. cerevisiae deletion strains, locus YOR083W, strain WHI5, hits give low values 0.984 | S. cerevisiae deletion strains, locus YOR106W, strain vam3, hits give low values 0.979 | S. cerevisiae deletion strains, locus YOR136W, strain idh2, hits give low values 1.02 | S. cerevisiae deletion strains, locus YOR144C, strain elg1, hits give low values 1.03 | S. cerevisiae deletion strains, locus YOR184W, strain ser1, hits give low values 1.02 | S. cerevisiae deletion strains, locus YOR231W, strain MKK1, hits give low values 1.02 | S. cerevisiae deletion strains, locus YOR265W, strain rbl2, hits give low values 0.991 | S. cerevisiae deletion strains, locus YOR270C, strain vph1, hits give low values 1.04 | S. cerevisiae deletion strains, locus YOR290C, strain snf2, hits give low values 1.03 | S. cerevisiae deletion strains, locus YOR316C, strain cot1, hits give low values 1.02 | S. cerevisiae deletion strains, locus YPL051W, strain arl3, hits give low values 1.01 | S. cerevisiae deletion strains, locus YPL055C, strain LGE1, hits give low values 1.02 | S. cerevisiae deletion strains, locus YPL078C, strain atp4, hits give low values 0.994 | S. cerevisiae deletion strains, locus YPL106C, strain sse1, hits give low values 0.968 | S. cerevisiae deletion strains, locus YPL240C, strain hsp82, hits give low values 0.994 | S. cerevisiae deletion strains, locus YPL241C, strain CIN2, hits give low values 1.01 | S. cerevisiae deletion strains, locus YPL256C, strain CLN2, hits give low values 1.03 | S. cerevisiae deletion strains, locus YPR119W, strain clb2, hits give low values 1.02 | S. cerevisiae deletion strains, locus YPR141C, strain kar3, hits give low values 1.02 | S. cerevisiae deletion strains, locus YPR163C, strain tif3, hits give low values 1.04 | S. cerevisiae deletion strains, locus YPR167C, strain met16, hits give low values 1.02 | S. cerevisiae deletion strains, strain wtn01, hits give low values 1.02 | S. cerevisiae strains, strain wild type, hits give low values 1.02
